This excerpt belongs to a sample that is enriched for hits.
AmpC inh detg = blocks E. coli AmpC beta-lactamase in detergent assay. AmpC hydrolysis of nitrocefin, absorbance 480 nm, 0.01% Triton. Potency, µM (series often up to 114 µM), usual class: inhibitors. P00811. actives 0.041% (n = 370,000). AID 485294; note: nearly all actives have a fitted effect of over 25% in size
Target sequence (P00811 whole entry, looked up): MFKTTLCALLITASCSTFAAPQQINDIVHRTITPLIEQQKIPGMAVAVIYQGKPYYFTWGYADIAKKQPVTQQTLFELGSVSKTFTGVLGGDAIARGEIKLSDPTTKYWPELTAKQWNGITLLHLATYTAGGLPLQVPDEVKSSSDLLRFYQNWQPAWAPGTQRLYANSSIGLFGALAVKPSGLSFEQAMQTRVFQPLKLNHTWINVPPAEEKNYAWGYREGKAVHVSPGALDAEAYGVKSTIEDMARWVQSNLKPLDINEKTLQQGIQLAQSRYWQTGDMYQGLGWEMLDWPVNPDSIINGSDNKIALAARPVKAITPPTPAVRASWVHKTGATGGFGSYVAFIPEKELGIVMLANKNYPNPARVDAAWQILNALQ
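AmpC (5.3 nM in the dispensed reagent) in 20 mM phosphate pH 7.0 with 0.01% (detergent screen) or 0.0001% Triton X-100 was preincubated with compounds for 15 min at room temperature. Nitrocefin was then added from an 800 uM solution, and hydrolysis was followed at 480 nm.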
AMA1 RON2 block = disrupts binding of P. falciparum AMA1 to RON2; AlphaScreen AMA1-biotinylated RON2 peptide binding; Potency, µM (highest dose often 58.2 µM), hits mostly inhibitors; actives 0.2% (n = 360,000); note: nearly all actives have a fitted effect of over 45% in size
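AMA1 (3D7) with his tag at 25 nM final met compounds first, then biotinylated RON2 peptide at 25 nM; detection used donor plus acceptor beads, 10 µg/mL apiece, read by AlphaScreen after 30 min at room temperature.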
Cycloheximide cs = affects cycloheximide protein synthesis inhibition readout, counter-screen. cell reporter, cycloheximide protein synthesis inhibition counterscreen. max response, %. actives 12% (n = 300,000); in the data active = max response mostly above about 13%, no sharp cut-off; inactive = mostly below about 14%; note: read at 38.3 µM for the half of the compounds with a filed dose
AmpC inh no detg = blocks E. coli AmpC beta-lactamase in detergent-free assay; actives 0.52% (n = 330,000); AmpC nitrocefin hydrolysis, absorbance 480 nm, 0.0001% Triton; Potency, µM (titrated, usually from 57.1 µM), usual class: inhibitors; note: nearly all actives have a fitted effect of over 20% in size
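AmpC (5.3 nM in the dispensed reagent) in 20 mM phosphate pH 7.0 with 0.01% (detergent screen) or 0.0001% Triton X-100 was preincubated with compounds for 15 min at room temperature. Nitrocefin was then added from an 800 uM solution, and hydrolysis was followed at 480 nm.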
SARS PLpro yeast = inhibitors of SARS-CoV papain-like protease in yeast; actives 0.19% (n = 330,000); S. cerevisiae expressing SARS-CoV PLpro, growth rescue; Potency, µM (doses to about 32.9 µM), most hits filed as activators; calls by dose curve; note: nearly all actives have a fitted effect of over 55% in size
Shiga toxin inh = inhibitors of Shiga toxin in Vero cells; Vero cells, Shiga toxin protein synthesis inhibition reporter; actives 9.2% (n = 290,000); inhibition, % at 38.7 µM; in the data active = inhibition mostly above about 28%, no sharp cut-off; inactive = mostly below about 43%
Numbers stand for hits. Unless noted, calls come from the whole dose curve; as a rule, active = well fitted curve in the direction sought with a large enough effect; inconclusive = small, poorly fitted or top-dose-only effect, or another doubt; inactive = no such curve, though single readings can be large; an effect the other way counts as inactive or inconclusive.

For O=C(CCC(=O)c1cccs1)Nc1ccccc1F the results were AmpC inh detg inactive, AMA1 RON2 block inactive, Cycloheximide cs 16.5, AmpC inh no detg inactive, SARS PLpro yeast inactive and Shiga toxin inh inactive.
`Cc1ccc(NC(=O)CCSc2ccccn2)cc1` gave AmpC inh detg inactive, AMA1 RON2 block inactive, Cycloheximide cs 59, AmpC inh no detg inactive, SARS PLpro yeast inactive and Shiga toxin inh active.
COc1ccc(C2=NOC(Cn3nc(-c4ccccc4)cc3C(=O)O)C2)cc1 (centres undefined) was read as AmpC inh detg inactive, AMA1 RON2 block inactive, AmpC inh no detg inactive and SARS PLpro yeast inactive.
Screening COc1ccccc1CNc1nc(C)c(C(=O)N(C)C)s1 returned AmpC inh detg inactive, AMA1 RON2 block inactive, Cycloheximide cs inactive, AmpC inh no detg inactive, SARS PLpro yeast inactive and Shiga toxin inh inactive.
Screening O=c1oc2ccccc2nc1/C=C(\O)c1ccccc1 returned AmpC inh detg inactive, AMA1 RON2 block inactive, Cycloheximide cs 63.2, AmpC inh no detg inactive, SARS PLpro yeast inactive and Shiga toxin inh 103.7.
For Cc1cc(NC(=O)CSc2nnc(C3CC3)n2N)c([N+](=O)[O-])cc1C the results were AmpC inh detg inactive, AMA1 RON2 block inactive, Cycloheximide cs inactive, AmpC inh no detg inactive, SARS PLpro yeast inactive and Shiga toxin inh inactive.
`Cc1cc(-c2n[nH]c(=S)n2/N=C/c2ccccc2[N+](=O)[O-])n[nH]1` gave AmpC inh detg inactive, AMA1 RON2 block inactive, Cycloheximide cs inactive, AmpC inh no detg inactive, SARS PLpro yeast inactive and Shiga toxin inh inactive.
Cc1cccc(OCC(=O)Nc2cc(C)on2)c1 was read as AmpC inh detg inactive, AMA1 RON2 block inactive, Cycloheximide cs 16, AmpC inh no detg inactive, SARS PLpro yeast inactive and Shiga toxin inh active.
For COc1ccc(OC)c(/C=N/NC(=O)c2[nH]ncc2Br)c1 the results were AmpC inh detg inactive, AMA1 RON2 block inactive, Cycloheximide cs 42.5, AmpC inh no detg inactive, SARS PLpro yeast inactive and Shiga toxin inh 72.3.
O=C(Nc1ccc(-c2nnc(-c3ccccc3)o2)cc1)C(F)(F)F was read as AmpC inh detg inactive, AMA1 RON2 block inactive, Cycloheximide cs 49.2, AmpC inh no detg inactive, SARS PLpro yeast inactive and Shiga toxin inh inactive.
For COC(=O)[C@@H]1C[C@@]2(O)[C@H](O)[C@H](O)[C@H](O)C[C@H]2N1Cc1cccc2ccccc12 the results were AmpC inh detg inactive, AMA1 RON2 block inactive, Cycloheximide cs inactive, AmpC inh no detg inactive, SARS PLpro yeast inactive and Shiga toxin inh inactive.
For CCCN1CCN(CCCNC(=O)c2ccc3nc(N4CCC(C)CC4)sc3c2)CC1 the results were AmpC inh detg inactive, AMA1 RON2 block inactive, Cycloheximide cs 33, AmpC inh no detg inactive, SARS PLpro yeast inactive and Shiga toxin inh 47.
`O=c1[nH]cnc2c1oc1ccccc12` gave AmpC inh detg inactive, AMA1 RON2 block inactive, Cycloheximide cs 34, AmpC inh no detg inactive, SARS PLpro yeast inactive and Shiga toxin inh 70.
Screening Cc1ccc(NC(=O)CNS(=O)(=O)c2cccs2)cc1F returned AmpC inh detg inactive, AMA1 RON2 block inactive, Cycloheximide cs 80.0, AmpC inh no detg inactive, SARS PLpro yeast inactive and Shiga toxin inh 79.0.
O=C(C1=C[C@@H](c2coc3ccccc3c2=O)C[C@@H](OCCCCO)O1)N1CCN(Cc2ccccc2)CC1 was read as AmpC inh detg inactive, AMA1 RON2 block inactive, Cycloheximide cs inactive, AmpC inh no detg inactive, SARS PLpro yeast inactive and Shiga toxin inh inactive.
For Cc1nnc(SCc2ccc(C(=O)Nc3cc(Cl)ccc3C)cc2)s1 the results were AmpC inh detg inactive, AMA1 RON2 block inactive, Cycloheximide cs inactive, AmpC inh no detg inactive, SARS PLpro yeast inactive and Shiga toxin inh inactive.
For CC(C(=O)NCc1ccccc1)N(CCN1CCOCC1)C(=O)c1snc(C(N)=O)c1N (centres undefined) the results were AmpC inh detg inconclusive, Cycloheximide cs inactive, AmpC inh no detg inactive, SARS PLpro yeast inactive and Shiga toxin inh inactive.
`CS(=O)(=O)N(CC(=O)Nc1ccccc1-c1ccccc1)c1ccc(F)cc1` gave AmpC inh detg inactive, AMA1 RON2 block inactive, Cycloheximide cs inactive, AmpC inh no detg inactive, SARS PLpro yeast inactive and Shiga toxin inh inactive.

Bioassay records as filed in PubChem.
